# According to PubChem BioAssay AID504607 (Sanford-Burnham Center for Chemical Genomics, 2011):
# Out of some 6,200 compounds screened, about 4,800 (77%) were called active. The set was probably picked from earlier hits. Only a sample is shown. A number with no mark means an inactive call.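 How the source made its calls: active means mean inhibition at 8 µM reaching about 37%, which flags the compound as non-specific (limit read from the data); inactive means the rest.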
# Experiment: luminescence decrease from intact luciferase reporter – cell-based, single concentration, SaOS-2, counter-screen for Mdm2/MdmX interaction inhibitor project, confirmation (AID 504607);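 further: p53-null SaOS-2 cells with luciferase driven by a doxycycline-inducible promoter; compound on cells about two nights before reading with doxycycline added after day one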
# Settings: SaOS-2 full-length luciferase counterscreen, at 8 µM, active compounds read high
row,Compound,inhibition
1,Oc1ccc(/C=N/Nc2nc(-c3ccccc3F)nc3ccccc23)c(O)c1,31%
2,CC1(C)CCSC(/C=C/c2ccccc2)=N1,30.5%
3,O=[N+]([O-])c1ccccc1S(=O)(=O)Nc1cccc2cccnc12,56.4% (active)
4,CCc1ccc(N(CC)c2ncnc3nc[nH]c23)cc1,41.2% (active)
5,COc1cccc(-c2nnc(NC(=O)c3ccc(S(=O)(=O)N(CC(C)C)CC(C)C)cc3)o2)c1,24.3%
6,CCCC(=O)Nc1nc2ccc(NC(=O)c3cccnc3)cc2s1,108% (active)
7,CCN1C(=O)/C(=C\N2CCN(c3cccc(Cl)c3)CC2)SC1=S,72.2% (active)
8,Cc1ccccc1C(CC(=O)c1cccs1)C(C#N)C#N (configuration not stated),45.1% (active)
9,O=C(/C=C/Sc1ncn[nH]1)c1ccc(Cl)cc1,51% (active)
10,Cc1[nH]c(C)c(S(=O)(=O)N2CCN(c3cccc(C(F)(F)F)c3)CC2)c1C(=O)N1CCCCC1,54.6% (active)
11,C=CCn1c(SCc2c(C)noc2C)nc2sc3c(c2c1=O)CCC(C)C3 (configuration not stated),52.9% (active)
12,CCCCCCCCCCOC(=O)Cn1c(COc2ccc(C)cc2)[n+](C)c2ccccc21,59.5% (active)
13,COc1cccc(CNC(=O)c2nnn(CC(=O)Nc3cc(Cl)ccc3C)c2N)c1,47.8% (active)
14,CC(=O)c1ccc(Oc2cc(C)nc(-n3nc(C)cc3C)n2)cc1,78.7% (active)
15,Cc1ccsc1C(=O)OCC(=O)c1cc(C)n(CC2CCCO2)c1C (configuration not stated),28.9%
16,Cc1cccc(NC(=O)c2nc(S(=O)(=O)Cc3ccccc3)ncc2Cl)c1,50.9% (active)
17,CCc1ccc(CNC(=O)C2CCN(c3nnc(C)c4c(C)n(-c5ccc(C)cc5)nc34)CC2)cc1,23.7%
18,COc1ccc(-c2cn[nH]c2-c2ccc(OC)cc2)cc1,35.1%
19,COC(=O)Cc1[nH]n(-c2nc3ccccc3s2)c(=O)c1C(C)=Nc1ccc(OC)cc1,26.2%

row,Compound,inhibition
1,COc1cccc(-c2sc3ccc(OC)cc3c2-c2ccc(OCCN3CCCCC3)cc2)c1,32.7%
2,COc1ccc(CN(C)C(=O)c2cc(-c3ccc(C)cc3C)nc3ccccc23)c(OC)c1OC,62.1% (active)
3,O=[N+]([O-])c1ccc(Oc2ccc(F)cc2Br)c2ccncc12,16%
4,CCN1C(=O)c2cccc3c(S(=O)(=O)Nc4ccccc4O)ccc1c23,76.6% (active)
5,COc1ccc(-c2cc(C(=O)N(C)Cc3ccc(OC)c(OC)c3OC)c3ccccc3n2)cc1OC,97.7% (active)
6,COc1ccc(Nc2oc(-c3ccccc3Cl)nc2C#N)cc1,79% (active)
7,Cc1cc(C(=O)NC2CCCc3c2cnn3-c2cccc(C)c2C)c(C)o1 (configuration not stated),91% (active)
8,O=C(/C=C/c1ccc(OCc2c(F)cccc2Cl)cc1)N1CCOCC1,27.7%
9,Cc1cc(NC(=O)/C=C/C(=O)N(c2ccccc2C)C(C(=O)NC2CCCC2)c2ccc(F)cc2)no1 (configuration not stated),28.7%
10,CCNC(=O)c1c(O)c2cccc3c2n(c1=O)CC3,22.6%
11,Cc1ccc(-n2[nH]c(C)c(/C=N/NC(=O)c3cccc([N+](=O)[O-])c3)c2=O)cc1C,46.2% (active)
12,O=C(CCCN1C(=O)/C(=C/c2cccs2)SC1=S)Nc1ccc(O)cc1,43% (active)
13,O=S(=O)([N-]c1nc2ccccc2nc1-[n+]1ccc(Cc2ccccc2)cc1)c1ccc(Br)s1,56.5% (active)
14,c1ccc2c(c1)CSc1sccc1C2=C1CCNCC1,44.8% (active)
15,CC1CCCCC1NC(=O)/C(C#N)=C/C=C/c1ccccc1[N+](=O)[O-] (configuration not stated),57.2% (active)
16,Cc1ccccc1NC(=O)CSc1nc2ccc(Nc3nc(N4CCOCC4)nc(N4CCOCC4)n3)cc2s1,81.4% (active)
17,Cc1ccc(N(Cc2cc(=O)[nH]c3ccccc23)C(=O)CCl)cc1,25.3%
18,N#CC1=C(N)Oc2cc(O)ccc2C1C1CCCCC1 (configuration not stated),56.5% (active)
19,CC[C@]1(C(=O)OC)[C@H]2C(=O)N(Cc3ccccc3)C(=O)[C@H]2[C@H]2CN=C(SCc3ccc(C#N)cc3)N21,54.6% (active)

row,Compound,inhibition
1,CCOc1ccc(S(=O)(=O)Nc2cccc(C(=O)NCC3(N4CCCCC4)CCCCC3)c2)cc1,56.1% (active)
2,Oc1c(Br)cccc1/C=N/Nc1c(F)c(F)c(F)c(F)c1F,56.7% (active)
3,Cn1cc(/C=C/c2nc3ccccc3c(=O)n2-c2cccc([N+](=O)[O-])c2)c2ccccc21,90.7% (active)
4,Cc1cccc(-n2ncc(Cl)c(Cl)c2=O)c1,0.23%
5,O=C(CCCCCn1c(=S)[nH]c2cc3c(cc2c1=O)OCO3)N1CCN(c2ccc(F)cc2)CC1,79.3% (active)
6,Cc1c(C(=O)N/N=C/c2ccccc2)[nH]c2c([N+](=O)[O-])cccc12,48.3% (active)
7,COc1ccccc1C1C2=C(COC2=O)Nc2cc3c(cc21)OCO3 (configuration not stated),90.3% (active)
8,CNC[C@H](CC1CCCCC1)NC[C@H](NCCC1CCCC1)[C@H](C)O,30.2%
9,CCOc1cc(N2CCOCC2)c(OCC)cc1NC(=O)COc1cccc2cccnc12,39.6% (active)
10,COc1ccc(/C=C2\SC(=S)N(CCC(=O)Nc3ccccn3)C2=O)cc1OC,72.7% (active)
11,Oc1ccccc1N1CCN(c2ncnc3sc(-c4ccccc4)cc23)CC1,58.6% (active)
12,COc1ccccc1N(CC(=O)N/N=C(\C)c1ccccc1O)S(=O)(=O)c1ccc(C)cc1,37.3% (active)
13,OCCNc1nc(Nc2ccc(Cl)c(Cl)c2)nc2ccccc12,24.3%
14,CC1CN(C(=O)CCC(=O)NCCCN2CCC(Cc3ccccc3)CC2)c2cc(Cl)ccc2O1 (configuration not stated),40.4% (active)
15,Cc1cc(=O)oc2cc(OCC3CC(c4ccccc4Cl)=NO3)ccc12 (configuration not stated),117% (active)
16,Cc1ccccc1C(=O)N1CCN(c2ccc(NC(=O)c3cccs3)cc2)CC1,65.1% (active)
17,COc1cc(SC)ccc1C(=O)Nc1nc(C)cs1,43.3% (active)
18,CCCC(O)(CCC)C(=O)NN(C(=O)CCl)c1cccc(C)c1,23.7%
19,O=C1[C@H]2[C@@H](c3ccc(F)cc3)N3C(=O)N(c4ccc(C(F)(F)F)cc4)C(=O)[C@@]3(Cc3ccccc3)[C@H]2C(=O)N1C1CCCCC1,48.6% (active)
